In PubChem BioAssay (Tox21):
A number with no mark means an inactive call. Records with an inconclusive call do not appear. Where a call stands in place of a potency, no number is given. Calls of active or inactive are those of the source. Unless noted, calls follow the shape of the full dose curve.

What was measured:
[1] = qHTS assay to identify small molecule agonists of the sonic hedgehog signaling (Shh) pathway (AID 1259368);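 also: NIH/3T3-derived 3T3Gli1-Luc cells carrying a stable Gli1-driven firefly luciferase reporter; series mostly up to about 92 µM; nearly all actives have a fitted effect of over 15% in size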
Outline: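 3T3Gli1-Luc (NIH/3T3 clone, stable Gli1-Luc); 4 hr pre-incubation, then cpd in DMSO 24 hr, 37 C/5% CO2; luciferase reagent 30 min RT; luminescence.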

[2] = qHTS assay to identify small molecule antagonists of the sonic hedgehog signaling (Shh) pathway (AID 1259369); also: nearly all actives have a fitted effect of over 45% in size; also: potency is read from the fitted curve at half-maximal effect
Outline: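 3T3Gli1-Luc, conditioned-medium-stimulated, 24hr cpd, 37C/5% CO2; Gli1-driven firefly Luc luminescence after 30min RT with luciferase reagent. Cells plated 4hr before cpd.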

[3] = molecular target: Estrogen receptor beta (Homo sapiens) (UniProt Q92731); experiment: qHTS assay to identify small molecule agonists of the estrogen receptor beta (ER-beta) signaling pathway (AID 1259377; active = well fitted activation curve with a large enough effect in the signal ratio in the repeat runs, not every such curve was filed as active; the % refers to the signal ratio)
Outline: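 qHTS in ER-beta-UAS-bla HEK293T cells: 6 hr settling, then 16 hr compound at 37C, then LiveBLAzer substrate 2 h at RT before fluorescence reading.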

[4] = molecular target: Estrogen receptor beta (Homo sapiens) (UniProt Q92731); experiment: qHTS assay to identify small molecule antagonists of the estrogen receptor beta (ER-beta) signaling pathway (AID 1259378; active = well fitted inhibition curve with a large enough effect in the signal ratio in the repeat runs, not every such curve was filed as active; the % refers to the signal ratio)
Outline: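 ER-beta-UAS-bla HEK293T (GripTite) cells in 2% charcoal-stripped FBS medium were preincubated 6 hr at 37C, dosed with compound, then stimulated with 1 nM E2 (final) for 16 hr; beta-lactamase reporter read by B/G FRET fluorescence after 2 hr substrate loading.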

[5] = qHTS assay to identify small molecule agonists of the androgen receptor (AR) signaling pathway in the presence of an antagonist - cell viability counter screen (AID 1259379; active = well fitted curve in the direction sought with a large enough effect in the repeat runs; an effect the other way counts as inactive or inconclusive;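 also: MDA-kb2 human breast cancer cells carrying an MMTV luciferase reporter; series mostly up to about 92 µM; nearly all actives have a fitted effect of over 25% in size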)
Outline: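 Cells: MDA-kb2 (MMTV-luc, AR and GR elements), 3,000/well, 5 hr settle. Added: nilutamide 3.0uM final, then compounds (15 conc.). Incubation: 16 hr, 37C, no CO2. Read-out: CellTiter-Fluor, 1 hr, fluorescence.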

[6] = qHTS assay to identify small molecule agonists of the estrogen receptor beta (ER-beta) signaling pathway - cell viability counter screen (AID 1259380; active = well fitted curve in the direction sought with a large enough effect in the repeat runs; an effect the other way counts as inactive or inconclusive; also: nearly all actives have a fitted effect of over 30% in size)
Outline: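 HEK293T ER-beta-UAS-bla; 2% CS-FBS; 6 hr pre-plate, 16 hr cpd at 37C/5% CO2; LiveBLAzer read first, then CellTiter-Glo 30 min RT, luminescence.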

[7] = molecular target: Androgen receptor (Homo sapiens) (UniProt P10275); experiment: qHTS assay to identify small molecule agonists of the androgen receptor (AR) signaling pathway in the presence of an antagonist (AID 1259381); also: nearly all actives have a fitted effect of over 15% in size
Outline: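 MDA-kb2 cells, 3,000/well, rested 5hr at 37C/0% CO2 → nilutamide 3.0uM final or buffer → compounds, 15 conc. → 16hr at 37C → ONE-Glo, 30min RT → luminescence.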

[8] = qHTS assay to identify small molecule antagonists of the estrogen receptor beta (ER-beta) signaling pathway - cell viability counter screen (AID 1259382; active = well fitted curve in the direction sought with a large enough effect in the repeat runs; an effect the other way counts as inactive or inconclusive; also: series mostly up to about 92 µM; nearly all actives have a fitted effect of over 55% in size)
Outline: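 Cells: ER-beta-UAS-bla HEK293T, 2,000/well, 2% CS-FBS, 6 hr settle. Cpd + E2 (1nM final), 16 hr, 37C/5% CO2. Bla FRET substrate 2 hr RT, then CellTiter-Glo 30 min RT, luminescence.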

[9] = molecular target: Estrogen receptor (Homo sapiens) (UniProt P03372); experiment: qHTS assay to identify small molecule agonists of the estrogen receptor alpha (ER-alpha) signaling pathway in the presence of an antagonist (AID 1259383); also: top concentration of the series differs between compounds; nearly all actives have a fitted effect of over 15% in size
Outline: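 VM7Luc4E2, endog. ER-alpha + 4×ERE-luc; charcoal-stripped FBS, phenol red-free, 5 d; 24hr plating; +10.0nM ICI-182,780 (final); cpds 15 conc, 22hr, 37C/5% CO2; ONE-Glo luminescence.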

[10] = qHTS assay to identify small molecule agonists or antagonists of the thyroid stimulating hormone receptor (TSHR) signaling pathway - wild type cell line counter screen (AID 1259384)
Outline: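 Wild-type HEK293 cells were plated 18 h at 37 C/5% CO2, pin-dosed with compound plus Ro20-1724 medium, held 30 min at room temperature, then given cAMP-d2 and anti-cAMP-cryptate; fluorescence was read after 1 h. Fifteen concentrations, triplicate.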

[11] = molecular target: Thyrotropin receptor (Homo sapiens) (UniProt P16473); experiment: qHTS assay to identify small molecule antagonists of the thyroid stimulating hormone receptor (TSHR) signaling pathway (AID 1259385); also: nearly all actives have a fitted effect of over 20% in size
Outline: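 TSHR-HEK293 cells were plated and held 18 h at 37C/5% CO2, then given compound plus Ro20-1724 and stimulated with TSH at 1.5 ng/mL final. After 30 min at room temperature, cAMP was detected with cAMP-d2/anti-cAMP-cryptate (1 h) by fluorescence.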

[12] = qHTS assay to identify small molecule agonists of the estrogen receptor alpha (ER-alpha) signaling pathway in the presence of an antagonist - cell viability counter screen (AID 1259386; active = well fitted curve in the direction sought with a large enough effect in the repeat runs; an effect the other way counts as inactive or inconclusive;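 also: series mostly up to about 92 µM; cells exposed to compounds for 22 h at 37 °C before the viability read; nearly all actives have a fitted effect of over 30% in size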)
Outline: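 VM7Luc4E2, stripped-serum pre-culture 5 d; 24hr plating; +ICI-182,780 10.0nM final; cpds 15 conc, 22hr, 37C/5% CO2; CellTiter-Fluor added at 21hr, fluorescence 1hr later.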

[13] = molecular target: Progesterone receptor (Homo sapiens) (UniProt P06401); experiment: qHTS assay to identify small molecule agonists of the progesterone receptor (PR) signaling pathway (AID 1346784); also: nearly all actives have a fitted effect of over 30% in size
Outline: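 Fluorescence from LiveBLAzer B/G FRET substrate cleavage (2 hr, RT) reported PR activation in PR-UAS-bla HEK 293T cells treated 16 hr at 37C/5% CO2 with compounds; medium contained 2% charcoal-stripped FBS.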

[14] = molecular target: Progesterone receptor (Homo sapiens) (UniProt P06401); experiment: qHTS assay to identify small molecule antagonists of the progesterone receptor (PR) signaling pathway (AID 1346795; active = well fitted inhibition curve with a large enough effect in the signal ratio in the repeat runs, not every such curve was filed as active; the % refers to the signal ratio)
Outline: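 Fluorescence intensity measured 2 hr after adding beta-lactamase FRET substrate to PR-UAS-bla HEK293T cells that had been co-treated 16 hr with compound and 1 nM R5020 (final concentration) in 2% charcoal-stripped FBS.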

[15] = qHTS assay to identify small molecule antagonists of the progesterone receptor (PR) signaling pathway - cell viability counter screen (AID 1346798; active = well fitted curve in the direction sought with a large enough effect in the repeat runs; an effect the other way counts as inactive or inconclusive; also: series mostly up to about 92 µM; nearly all actives have a fitted effect of over 50% in size)
Outline: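 CellTiter-Glo luminescence; PR-UAS-bla HEK293T, 3,000 cells/well; compound + R5020, 16 hr, 37C/5% CO2; 30 min RT before read.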

[16] = qHTS assay to identify small molecule agonists of the progesterone receptor (PR) signaling pathway - cell viability counter screen (AID 1346799); also: nearly all actives have a fitted effect of over 45% in size
Outline: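 In parallel with the beta-lactamase readout, cytotoxicity toward PR-UAS-bla HEK293T cells was measured by CellTiter-Glo luminescence following 16 hr compound incubation in 2% charcoal-stripped FBS medium.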

[17] = qHTS assay to identify small molecule antagonists of the TGF-beta/Smad signaling pathway - cell viability counter screen (AID 1346824; active = well fitted curve in the direction sought with a large enough effect in the repeat runs; an effect the other way counts as inactive or inconclusive; also: nearly all actives have a fitted effect of over 50% in size)
Outline: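 SBE-bla HEK 293T cells were plated overnight at 37 C, then given compounds in DMSO plus TGF-beta1 (added as 0.25 ng/mL solution) for 5 hr. After the bla read, CellTiter-Glo was added to the same wells and luminescence read after 30 min at room temperature.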

[18] = qHTS assay to identify small molecule agonists of the TGF-beta/Smad signaling pathway - cell viability counter screen (AID 1346829; active = well fitted curve in the direction sought with a large enough effect in the repeat runs; an effect the other way counts as inactive or inconclusive; also: top concentration of the series differs between compounds; nearly all actives have a fitted effect of over 45% in size)
Outline: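 Compound-treated SBE-bla HEK 293T cells (5 hr, 37 C) were assessed for viability with CellTiter-Glo in parallel with the reporter read.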

[19] = qHTS assay to identify small molecule agonists of the TGF-beta/Smad signaling pathway (AID 1346859; active = well fitted activation curve with a large enough effect in the signal ratio in the repeat runs, not every such curve was filed as active; the % refers to the signal ratio; also: series mostly up to about 77 µM)
Outline: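 After overnight seeding, SBE-bla HEK 293T cells are dosed with compounds in DMSO and kept 5 hr at 37 C, 5% CO2. LiveBLAzer-type FRET substrate is then applied for 2 hr at room temperature.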

[20] = molecular target: Thyrotropin-releasing hormone receptor (Homo sapiens) (UniProt P34981); experiment: qHTS assay to identify small molecule antagonists of the thyrotropin-releasing hormone receptor (TRHR) signaling pathway (AID 1346877; active = well fitted inhibition curve with a large enough effect in the repeat runs, not every such curve was filed as active; also: series mostly up to about 51 µM)
Outline: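 Intracellular calcium fluorescence, read kinetically every second over 3 min, reports TRH-evoked signalling in HEK293 cells carrying TRHR. Test compounds were added 5 min ahead of a 1 nM TRH challenge.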

Chain of Estrogen receptor beta (Homo sapiens) (Q92731 whole entry, looked up): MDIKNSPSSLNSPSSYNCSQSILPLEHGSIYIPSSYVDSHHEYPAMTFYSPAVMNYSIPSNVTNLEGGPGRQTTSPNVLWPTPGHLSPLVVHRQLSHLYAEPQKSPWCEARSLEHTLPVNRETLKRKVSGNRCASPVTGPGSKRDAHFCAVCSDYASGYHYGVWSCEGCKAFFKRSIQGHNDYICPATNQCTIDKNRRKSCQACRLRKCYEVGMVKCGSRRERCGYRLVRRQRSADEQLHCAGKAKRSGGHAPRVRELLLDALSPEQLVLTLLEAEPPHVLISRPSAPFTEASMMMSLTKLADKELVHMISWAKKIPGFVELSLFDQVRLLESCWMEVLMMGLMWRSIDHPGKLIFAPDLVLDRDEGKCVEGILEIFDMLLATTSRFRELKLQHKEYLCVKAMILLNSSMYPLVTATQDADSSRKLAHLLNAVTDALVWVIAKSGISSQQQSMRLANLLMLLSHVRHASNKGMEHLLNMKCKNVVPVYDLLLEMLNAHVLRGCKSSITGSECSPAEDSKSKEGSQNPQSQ
Chain of Thyrotropin receptor (Homo sapiens) (P16473 whole entry, looked up): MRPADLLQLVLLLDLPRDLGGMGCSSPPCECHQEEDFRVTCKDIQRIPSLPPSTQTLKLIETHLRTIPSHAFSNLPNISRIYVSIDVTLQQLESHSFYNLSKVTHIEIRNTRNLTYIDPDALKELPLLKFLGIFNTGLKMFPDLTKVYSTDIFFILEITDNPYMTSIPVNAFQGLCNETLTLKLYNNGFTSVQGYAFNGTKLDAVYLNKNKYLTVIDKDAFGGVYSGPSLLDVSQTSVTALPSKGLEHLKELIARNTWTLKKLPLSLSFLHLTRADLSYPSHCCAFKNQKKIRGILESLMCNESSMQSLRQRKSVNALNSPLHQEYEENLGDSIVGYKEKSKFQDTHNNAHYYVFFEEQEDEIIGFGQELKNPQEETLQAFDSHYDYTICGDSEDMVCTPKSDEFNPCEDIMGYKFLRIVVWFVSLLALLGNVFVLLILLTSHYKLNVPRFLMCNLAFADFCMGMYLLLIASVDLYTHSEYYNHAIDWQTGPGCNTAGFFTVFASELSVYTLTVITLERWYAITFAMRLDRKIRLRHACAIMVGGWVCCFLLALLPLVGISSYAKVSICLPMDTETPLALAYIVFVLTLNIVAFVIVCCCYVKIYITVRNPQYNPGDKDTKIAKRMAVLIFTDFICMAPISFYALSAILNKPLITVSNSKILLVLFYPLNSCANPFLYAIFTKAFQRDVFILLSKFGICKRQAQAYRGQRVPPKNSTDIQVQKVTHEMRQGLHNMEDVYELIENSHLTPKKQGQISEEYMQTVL
Chain of Progesterone receptor (Homo sapiens) (P06401 whole entry, looked up): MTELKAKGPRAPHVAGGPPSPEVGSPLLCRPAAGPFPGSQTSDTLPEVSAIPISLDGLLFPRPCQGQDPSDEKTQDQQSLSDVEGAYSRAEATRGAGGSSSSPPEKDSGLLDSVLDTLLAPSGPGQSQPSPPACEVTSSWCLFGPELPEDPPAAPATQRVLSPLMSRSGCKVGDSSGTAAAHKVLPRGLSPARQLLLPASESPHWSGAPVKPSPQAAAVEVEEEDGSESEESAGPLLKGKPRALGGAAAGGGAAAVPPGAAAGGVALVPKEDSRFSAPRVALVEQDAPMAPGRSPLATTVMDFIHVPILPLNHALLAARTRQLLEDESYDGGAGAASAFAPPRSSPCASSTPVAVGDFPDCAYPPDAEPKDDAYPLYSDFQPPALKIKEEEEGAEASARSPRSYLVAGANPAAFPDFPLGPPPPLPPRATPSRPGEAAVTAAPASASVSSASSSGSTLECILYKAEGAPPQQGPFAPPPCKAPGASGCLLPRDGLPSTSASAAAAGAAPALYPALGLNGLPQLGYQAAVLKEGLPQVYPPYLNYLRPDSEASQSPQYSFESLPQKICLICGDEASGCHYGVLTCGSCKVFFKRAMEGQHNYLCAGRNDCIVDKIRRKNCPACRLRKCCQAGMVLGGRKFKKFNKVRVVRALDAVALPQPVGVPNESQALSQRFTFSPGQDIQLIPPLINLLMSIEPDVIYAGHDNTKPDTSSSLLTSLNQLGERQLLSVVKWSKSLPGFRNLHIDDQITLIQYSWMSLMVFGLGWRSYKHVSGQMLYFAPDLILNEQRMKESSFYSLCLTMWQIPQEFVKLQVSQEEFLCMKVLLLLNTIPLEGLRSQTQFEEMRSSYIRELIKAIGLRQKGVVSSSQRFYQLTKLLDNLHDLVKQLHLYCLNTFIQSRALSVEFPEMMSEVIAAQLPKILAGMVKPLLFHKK
Chain of Thyrotropin-releasing hormone receptor (Homo sapiens) (P34981 whole entry, looked up): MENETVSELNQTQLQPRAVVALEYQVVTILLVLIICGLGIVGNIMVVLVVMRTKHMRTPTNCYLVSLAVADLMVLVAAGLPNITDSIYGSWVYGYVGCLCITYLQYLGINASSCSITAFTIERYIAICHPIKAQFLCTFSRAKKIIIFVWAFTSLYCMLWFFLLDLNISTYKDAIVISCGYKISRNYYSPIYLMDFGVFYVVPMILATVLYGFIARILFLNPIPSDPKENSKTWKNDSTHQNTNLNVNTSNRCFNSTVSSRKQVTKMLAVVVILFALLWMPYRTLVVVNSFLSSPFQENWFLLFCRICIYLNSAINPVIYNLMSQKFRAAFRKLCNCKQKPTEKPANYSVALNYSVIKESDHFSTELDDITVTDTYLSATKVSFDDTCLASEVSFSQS
Chain of Estrogen receptor (Homo sapiens) (P03372 whole entry, looked up): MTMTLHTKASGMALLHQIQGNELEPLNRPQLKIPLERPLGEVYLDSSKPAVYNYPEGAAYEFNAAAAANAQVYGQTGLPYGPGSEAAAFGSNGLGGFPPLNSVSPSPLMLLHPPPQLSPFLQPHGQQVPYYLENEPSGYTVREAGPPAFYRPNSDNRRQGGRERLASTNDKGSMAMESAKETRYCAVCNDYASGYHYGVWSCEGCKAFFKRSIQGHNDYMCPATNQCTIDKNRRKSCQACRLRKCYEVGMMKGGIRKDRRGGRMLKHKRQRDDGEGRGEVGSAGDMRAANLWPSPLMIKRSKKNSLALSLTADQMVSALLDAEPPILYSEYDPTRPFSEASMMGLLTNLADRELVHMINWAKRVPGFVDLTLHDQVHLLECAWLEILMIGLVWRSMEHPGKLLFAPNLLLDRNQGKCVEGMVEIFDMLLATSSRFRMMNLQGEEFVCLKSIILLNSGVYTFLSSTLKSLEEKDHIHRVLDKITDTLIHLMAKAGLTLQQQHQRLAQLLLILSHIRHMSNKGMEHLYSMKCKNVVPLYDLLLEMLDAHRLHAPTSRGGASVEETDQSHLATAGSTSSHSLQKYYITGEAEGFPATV
Chain of Androgen receptor (Homo sapiens) (P10275 whole entry, looked up): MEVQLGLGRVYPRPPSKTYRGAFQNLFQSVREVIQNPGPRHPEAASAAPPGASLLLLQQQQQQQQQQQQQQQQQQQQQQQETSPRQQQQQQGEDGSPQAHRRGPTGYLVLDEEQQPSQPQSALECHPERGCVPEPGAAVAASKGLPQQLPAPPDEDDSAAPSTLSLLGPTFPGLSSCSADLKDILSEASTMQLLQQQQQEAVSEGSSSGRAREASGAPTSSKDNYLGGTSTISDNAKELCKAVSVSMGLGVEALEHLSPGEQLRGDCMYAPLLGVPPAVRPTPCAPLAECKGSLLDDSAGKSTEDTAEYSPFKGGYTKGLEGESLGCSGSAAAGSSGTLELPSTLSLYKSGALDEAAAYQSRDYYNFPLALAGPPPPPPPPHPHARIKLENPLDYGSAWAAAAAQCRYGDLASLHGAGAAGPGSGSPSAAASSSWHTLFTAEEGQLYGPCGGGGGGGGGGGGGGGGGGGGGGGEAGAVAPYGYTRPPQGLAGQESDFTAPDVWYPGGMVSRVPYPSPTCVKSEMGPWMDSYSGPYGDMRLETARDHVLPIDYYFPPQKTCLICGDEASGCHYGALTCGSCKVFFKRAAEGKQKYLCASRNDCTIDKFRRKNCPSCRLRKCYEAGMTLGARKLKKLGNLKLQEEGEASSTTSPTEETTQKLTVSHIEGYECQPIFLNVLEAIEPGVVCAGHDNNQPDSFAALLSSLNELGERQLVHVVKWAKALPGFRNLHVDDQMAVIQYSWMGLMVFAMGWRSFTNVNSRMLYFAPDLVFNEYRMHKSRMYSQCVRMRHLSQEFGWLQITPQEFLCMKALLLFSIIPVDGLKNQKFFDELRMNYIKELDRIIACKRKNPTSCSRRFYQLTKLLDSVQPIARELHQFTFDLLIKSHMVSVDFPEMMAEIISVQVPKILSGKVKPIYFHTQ

Cc1ncc(CO)c(CN)c1O
Potency [1]: inactive | Potency [2]: inactive | outcome [3]: inactive | Potency [4]: inactive | Potency [5]: inactive | Potency [6]: inactive | Potency [7]: inactive | outcome [8]: inactive | Potency [9]: inactive | outcome [10]: inactive | Potency [11]: inactive | Potency [12]: inactive | Potency [13]: inactive | Potency [14]: inactive | Potency [15]: inactive | Potency [16]: inactive | outcome [17]: inactive | outcome [18]: inactive | outcome [19]: inactive

FC(F)(F)C(Cl)(Cl)Cl
Potency [1]: inactive | Potency [2]: inactive | outcome [3]: inactive | Potency [4]: inactive | Potency [5]: inactive | Potency [6]: inactive | outcome [8]: inactive | Potency [9]: inactive | outcome [10]: inactive | Potency [11]: inactive | Potency [12]: inactive | Potency [13]: inactive | Potency [16]: inactive | outcome [17]: inactive | outcome [18]: inactive | outcome [19]: inactive | outcome [20]: inactive

c1ccc(CN(CC2=NCCN2)c2ccccc2)cc1
Potency [1]: inactive | Potency [2]: inactive | outcome [3]: inactive | Potency [4]: inactive | Potency [5]: inactive | Potency [6]: inactive | outcome [8]: inactive | Potency [9]: inactive | outcome [10]: inactive | Potency [11]: inactive | Potency [12]: inactive | Potency [13]: inactive | Potency [15]: inactive | Potency [16]: inactive | outcome [17]: inactive | outcome [18]: inactive | outcome [19]: inactive

CCCCC1CCC(=O)O1 (stereo not drawn)
Potency [1]: inactive | Potency [2]: inactive | outcome [3]: inactive | Potency [4]: inactive | Potency [5]: inactive | Potency [6]: inactive | outcome [8]: inactive | Potency [9]: inactive | outcome [10]: inactive | Potency [11]: inactive | Potency [12]: inactive | Potency [14]: inactive | Potency [15]: inactive | Potency [16]: inactive | outcome [17]: inactive | outcome [18]: inactive | outcome [19]: inactive | outcome [20]: inactive

CNCCC(Oc1ccccc1OC)c1ccccc1 (stereo not drawn)
Potency [1]: inactive | Potency [2]: inactive | outcome [3]: inactive | Potency [4]: inactive | Potency [5]: inactive | Potency [6]: inactive | outcome [8]: inactive | Potency [9]: inactive | outcome [10]: inactive | Potency [11]: inactive | Potency [12]: inactive | Potency [13]: inactive | Potency [15]: inactive | outcome [17]: inactive | outcome [18]: inactive | outcome [19]: inactive | outcome [20]: inactive

CC(C)O
Potency [1]: inactive | Potency [2]: 29.3 µM (active) | outcome [3]: inactive | Potency [4]: inactive | Potency [5]: inactive | Potency [6]: inactive | outcome [8]: inactive | Potency [9]: inactive | outcome [10]: inactive | Potency [11]: inactive | Potency [12]: inactive | Potency [13]: inactive | Potency [16]: inactive | outcome [17]: inactive | outcome [19]: inactive | outcome [20]: inactive

CCOC(=O)c1cc(=O)c2c(OCC(COc3cccc4oc(C(=O)OCC)cc(=O)c34)OC(=O)[C@@H](N)CCCCN)cccc2o1
Potency [1]: inactive | Potency [2]: inactive | outcome [3]: inactive | Potency [4]: inactive | Potency [5]: inactive | Potency [6]: inactive | Potency [7]: inactive | outcome [8]: inactive | Potency [9]: inactive | outcome [10]: inactive | Potency [11]: inactive | Potency [12]: inactive | Potency [16]: inactive | outcome [17]: inactive | outcome [18]: inactive | outcome [19]: inactive

C[C@@H]1CN(c2c(F)c(N)c3c(=O)c(C(=O)O)cn(C4CC4)c3c2F)C[C@H](C)N1
activity change [1]: -0.971% [at 18.9 µM, active compounds read high] | activity change, negative = inhibition [2]: 23.6% [at 19 µM] | activation [3]: 3.1% [at 19 µM] | activity, negative = inhibition [4]: 17% [at 19 µM] | activity change, negative = cytotoxicity [5]: 2.69% [at 19 µM] | activity change, negative = cytotoxicity [6]: 6.77% [at 19 µM] | activity change, negative = cytotoxicity [8]: 5.91% [at 19 µM] | activation [9]: 0.0574% [at 19 µM] | cAMP activity change [10]: 4.73% [at 18.9 µM] | activity change, negative = inhibition [11]: -0.774% [at 19 µM] | activity change, negative = cytotoxicity [12]: 1.7% [at 19 µM] | activation [13]: 3.14% [at 19 µM] | activity change, negative = inhibition [14]: 8.12% [at 18.9 µM] | Potency [15]: inactive | activity change, negative = cytotoxicity [16]: 4.97% [at 19 µM] | viability change, negative = cytotoxic [17]: 4.43% [at 15.8 µM] | activation [19]: 1.17% [at 15.8 µM] | activity, negative = inhibition [20]: 0.314% [at 10.5 µM]
